From PubChem
Only some compounds are listed: those with a hit (about 4.2% of all), similar ones and a draw of the others.
ssDAF12 agonist: activates DAF-12 receptor from parasite S. stercoralis; HEK293 ssDAF-12/GRIP1 lit1-tk-luc reporter, luminescence; % of 3 µM dafachronic acid response; activation, % at 6.8 µM; 370,000 compounds, 1% hits;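 active = activation above the mean over all tested compounds plus 3 SD, cut at about 0.9% in these data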;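 also: 0% = DMSO-only wells and 100% = 3 µM delta7-dafachronic acid wells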
esBAF inh: blocks esBAF chromatin remodeling in mouse ES cells. AID 602393. 350,000 compounds, 2% hits. Bmi1-luciferase knock-in reporter, 24 h; 100% = twice the neutral-well signal. reporter increase, % at 12.5 µM; in the data active = activation above about 40%; inconclusive = no clear call, values can overlap the other calls;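 also: 0% = median of the plate's neutral control wells and 100% = double that signal; a rise in the Bmi1 reporter signal indicates esBAF inhibition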
DAX1 inh: blocks DAX1 repression of SF-1 activated StAR promoter; 370,000 compounds, 1.1% hits; inhibition, % at 6.8 µM; HEK293T StAR-luciferase reporter, SF-1/DAX-1 repression relief; AID 652010;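 active = inhibition above the mean over all tested compounds plus 3 SD, cut at about 3.6% in these data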;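 also: 0% = DAX-1 cells with DMSO and 100% = cells lacking DAX-1 with DMSO; higher inhibition means more luminescence from relief of DAX-1 repression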
hgDAF12 agonist: hgDAF-12 agonism, primary luciferase screen. AID 687014. activation, % at 6.8 µM. 370,000 compounds, 1.8% hits. HEK293 GAL4-hgDAF12 UAS-luciferase reporter, agonist luminescence; normalized to butyrate control;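 active = activation above a cutoff set at the mean of all screened compounds plus 3 SD, cut at about 10% in these data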;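 also: 0% = DMSO wells and 100% = sodium butyrate wells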
Wnt bcat act: activators of Wnt/beta-catenin signaling; Wnt/beta-catenin reporter cell assay, activator, plate reader; activation, % at 9.35 µM; 300,000 compounds, 1.2% hits; AID 743398; in the data active = activation above about 30%, passing the limit was not always enough; inconclusive = no clear call, values can overlap the other calls;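 also: 0% = neutral control wells and 100% = positive control wells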
hcDAF12 agonist: H. contortus DAF-12 activation, primary screen. HEK293 hcDAF-12 lit1-tk-luc reporter, luminescence; 0% DMSO, 100% Δ7-dafachronic acid. activation, % at 6.8 µM. 370,000 compounds, 1.4% hits;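 active = activation above the mean of all tested compounds plus 3 SD, cut at about 5.5% in these data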;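 also: 100% = response to 3 µM Δ7-dafachronic acid high control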
LXRb hcDAF ctr: counter-screen for hcDAF-12 agonists: agonists of human LXR-beta. 3,400 tested, under 10 active. AID 743027. HEK293 Gal4-LXR tk-luc reporter, luminescence, 24 h; normalized: DMSO 0%, positive control 100%. activation, % at 6.8 µM. shares compounds with hcDAF12 agonist;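 active = mean percent activation of the reporter above a cutoff set as the average over tested compounds plus their standard deviation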
Target sequence (P55055 whole entry, looked up, the tested form may be a part): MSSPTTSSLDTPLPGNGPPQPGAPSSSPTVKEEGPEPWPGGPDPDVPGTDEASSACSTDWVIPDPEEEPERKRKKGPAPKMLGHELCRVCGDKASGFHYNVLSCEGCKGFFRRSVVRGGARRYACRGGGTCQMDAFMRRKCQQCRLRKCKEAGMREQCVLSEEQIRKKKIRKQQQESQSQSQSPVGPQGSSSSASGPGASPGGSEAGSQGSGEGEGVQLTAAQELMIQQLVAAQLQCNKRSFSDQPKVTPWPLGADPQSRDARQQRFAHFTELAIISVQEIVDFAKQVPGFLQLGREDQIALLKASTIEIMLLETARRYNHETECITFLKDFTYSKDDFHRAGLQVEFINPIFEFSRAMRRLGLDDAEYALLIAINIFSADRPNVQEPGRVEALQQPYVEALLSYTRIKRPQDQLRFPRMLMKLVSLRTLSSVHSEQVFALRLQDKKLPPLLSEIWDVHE
hcDAF12 conf: hcDAF-12 agonism, confirmation assay | shares compounds with hcDAF12 agonist | HEK293 hcDAF-12 lit1-tk-luc reporter, luminescence; % of Δ7-dafachronic acid response | activation, % at 6.8 µM | 3,400 compounds, 61% hits | AID 743032;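 active = mean activation across triplicate tests above the threshold derived from the earlier primary screen, cut at about 5.5% in these data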;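 also: 0% = DMSO only wells and 100% = 3 µM Δ7-dafachronic acid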
Numbers without * were called inactive; ? = inconclusive; . = no result given.

SMILES	ssDAF12 agonist	esBAF inh	DAX1 inh	hgDAF12 agonist	Wnt bcat act	hcDAF12 agonist	LXRb hcDAF ctr	hcDAF12 conf
COCC(=O)N(C)C[C@@H]1Oc2ncc(C#C[C@@H](C)O)cc2C(=O)N([C@H](C)CO)C[C@@H]1C	.	4	.	.	.	.	.	.
O=C(CCn1c(=O)oc2ccccc21)NCCN1CCc2ccccc2C1	-1	-6	0	1	-4	4	.	.
Cc1ccc(S(=O)(=O)Nc2ccc3c(c2)C(=O)N([C@@H](C)CO)C[C@@H](C)[C@H](CN(C)S(=O)(=O)c2ccc(F)cc2)OCCCC[C@@H](C)O3)cc1	.	20	.	.	.	.	.	.
O=C(CNc1ccccc1C(=O)O)c1ccccc1	1	34	1	1	21	7.7*	0	0
O=C(Cc1ccncc1)NCC[C@@H]1CC[C@@H](NC(=O)C2CC2)[C@@H](CO)O1	.	-3	.	.	.	.	.	.
Cc1ccc(-n2ncc3c(N4CCCC4)ncnc32)c(C)c1	-1	21	1	7	29	5	.	.
O=C(NNc1ccccc1Br)C(=O)n1ccc2ccccc21	0	.	0	1	3	7.6*	0	2
C[C@H]1CCCCO[C@@H](CN(C)C)[C@@H](C)CN([C@@H](C)CO)C(=O)c2cc(NC(=O)c3ccccc3)ccc2O1	.	2	.	.	.	.	.	.
C[C@H](CO)N1C[C@H](C)[C@@H](CN(C)CC2CCCCC2)Oc2ccc(NS(C)(=O)=O)cc2CC1=O	.	5	.	.	.	.	.	.
COc1ccccc1CNC(=O)c1ccc(Cl)c(NC2=NC3CS(=O)(=O)CC3S2)c1 (stereo unspecified)	-1	-1	1	-1	-1	4	.	.
O=C(O)C(Cc1c[nH]c2ccccc12)N1Cc2ccccc2C1=O (stereo unspecified)	3.0*	30	1	8	0	6.9*	1	8.0*
C[C@@H]1CN([C@@H](C)CO)C(=O)c2cc(-c3ccccc3)cnc2O[C@@H]1CN(C)C(=O)c1ccccn1	.	0	.	.	.	.	.	.
Cc1cc(C)n(CCOc2ccc(Cl)cc2Cl)n1	-1	8	0	0	-3	-3	.	.
COCC(=O)Nc1ccc2c(c1)C(=O)N(C)C[C@@H](OC)[C@@H](C)CN(CC1CC1)[C@H](C)CO2	.	-1	.	.	.	.	.	.
O=C(CCN1CCCCC1)N[C@@H]1CC[C@H](CCn2cc(-c3ccc(F)cc3)nn2)O[C@@H]1CO	.	1	.	.	.	.	.	.
O=C(Nc1nc2ccccc2s1)c1cnccn1	1	-20	4.0*	13*	.	7.5*	1	6.6*
CCN(CC)CCn1c2ccccc2c2nc3ccc([N+](=O)[O-])cc3cc21	1.1*	.	1	4	15	9.0*	1	6.8*
O=C(c1cc(COc2ccc(F)cc2Cl)on1)N1CCc2ccccc2C1	0	-6	-1	-1	4	-1	.	.
CN(C)C(=O)C[C@H]1C=C[C@@H](NS(=O)(=O)c2ccccc2)[C@@H](CO)O1	.	-3	.	.	.	.	.	.
CN1C(=O)c2cc(NS(=O)(=O)c3ccc(F)cc3)ccc2OC[C@H]2O[C@@H](CC(=O)O)CC[C@@H]21	.	-8	.	.	.	.	.	.
COc1cccc(S(=O)(=O)Nc2ccc3c(c2)C(=O)N(C)[C@H]2CC[C@@H](CC(=O)O)O[C@H]2CO3)c1	.	3	.	.	.	.	.	.
COC(=O)c1c[nH]n2c(=O)c(Cl)c(C)nc12	-1	.	0	1	-1	8.7*	0	2
O=S(=O)(c1ccccc1F)N1C[C@@H]2[C@H](c3ccccc31)[C@H](CO)N2Cc1ccc2c(c1)OCO2	.	1	.	.	.	.	.	.
Nc1ccccc1N1C(=O)c2cccc3cccc(c23)C1=O	0	.	1	4	7	6.7*	0	5
CCOc1ccc(NC(=O)C(C)Oc2ccccc2C(=O)Nc2ccc(C)c(Cl)c2)cc1 (stereo unspecified)	1	11	0	8	9	7.0*	0	7.4*
SMILES	ssDAF12 agonist	esBAF inh	DAX1 inh	hgDAF12 agonist	Wnt bcat act	hcDAF12 agonist	LXRb hcDAF ctr	hcDAF12 conf
Cc1cc(C(=O)NCCCN(C)C)c2ccccc2n1	-1	.	0	0	-1	-1	.	.
Cc1noc(C)c1S(=O)(=O)Nc1ccc2c(c1)C(=O)N([C@@H](C)CO)C[C@H](C)[C@@H](CN(C)S(=O)(=O)c1cn(C)cn1)OCCCC[C@H](C)O2	.	0	.	.	.	.	.	.
C[C@@H](NC(=O)[C@@H]1[C@@H](CO)[C@@H]2Cn3c(ccc(-c4ccccc4F)c3=O)[C@H]1N2C)c1ccccc1	.	-2	.	.	.	.	.	.
COc1cc(OC)cc(C(=O)Nc2cccc(-c3ccc(N4CCOCC4)nn3)c2)c1	-1	33	3	5	20	2	.	.
Cc1c(Cc2ccccc2)c(=O)oc2c(C)c(OCC(=O)NCC3CCC(C(=O)O)CC3)ccc12 (stereo unspecified)	1	-2	1	2	2	7.3*	0	0
Cc1cc(N2CCOCC2)n2ncc(-c3ccccc3)c2n1	0	-56	1	3	.	9.4*	2	16*
CCCNC(=O)Nc1ccc2c(c1)OC[C@H](C)N(Cc1ccc(-c3ccccn3)cc1)C[C@H](C)[C@H](OC)CN(C)C2=O	.	0	.	.	.	.	.	.
O=C(O)Cc1ccc2ccc3ccccc3c2c1	0	-4	0	1	2	8.5*	0	5
COc1cc(NC(=O)NC2CCCCN(Cc3ccc(Cl)cc3)C2=O)cc(OC)c1 (stereo unspecified)	-1	.	-1	-3	.	-3	.	.
Cc1ccc2nc3c(nc2c1)-c1ccccc1C3=O	1.4*	?	1	4	.	11*	0	6.2*
C[C@@H]1CCCCO[C@@H](CN(C)S(=O)(=O)c2ccc(F)cc2)[C@H](C)CN([C@H](C)CO)C(=O)c2cc(NC(=O)Nc3ccc4c(c3)OCO4)ccc2O1	.	0	.	.	.	.	.	.
CN1C(=O)c2cc(NC(=O)C3CCOCC3)ccc2OC[C@H]2O[C@@H](CC(=O)NC3CCCC3)CC[C@H]21	.	1	.	.	.	.	.	.
O=C1CCN(Cc2ccccc2)C=C1c1ccc2ccccc2c1	1.0*	63*	2	11*	44*	9.4*	1	7.0*
COc1ccc(CN(C(=O)c2cc3ccccc3oc2=O)C2CCS(=O)(=O)C2)cc1OC (stereo unspecified)	0	62*	1	10	22	10*	1	3
C(=N\n1c2ccccc2c2ccccc21)/c1ccccc1	0	.	0	0	-14	10*	0	5.9*
O=C(c1ccc(CNc2c(NC3CCCCC3)c(=O)c2=O)cc1)N1CCc2ccccc21	1.1*	2	0	8	-3	7.4*	0	1
COc1ccc(NC(=O)c2cc3ccccc3o2)cc1	1	58*	2	12*	4	7.2*	1	7.3*
N/C(=N\OC(=O)c1ccc(Cl)cc1[N+](=O)[O-])c1cccnc1	0	.	1	8	37*	7.0*	0	6.4*
N#CCCCC#Cc1ccc2c(c1)COc1c3ccccc3nn1-2	-1	-70	1	0	8	4	.	.
